Structures are written as SMILES. Records with an inconclusive call do not appear. Where a call stands in place of a potency, no number is given. The source made the active and inactive calls. Calls follow the shape of the dose curve; as a rule, active = well fitted inhibition curve with a large enough effect; inconclusive = small, poorly fitted or top-dose-only effect; inactive = no such curve, though single readings can be large or run the other way.
Potency is read from the fitted curve at half-maximal effect.

The nature of this test: qHTS Screen of the MIPE 4.0 Collection Against Ewings Sarcoma (TC71) (AID 1259253). Also: nearly all actives have a fitted effect of over 40% in size. As to conditions: TC71 Ewing sarcoma viability, CellTiter-Glo, 48 h; series mostly up to 45.8 µM. In a few lines:
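Cells plated in serum-containing RPMI (5% FBS) and treated with compound dilutions for 48 h. Readout luminescent viability; normalization relied on vehicle (no inhibition) and media-only columns (full inhibition).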
`O[C@@H](CNC[C@H](O)[C@H]1CCc2cc(F)ccc2O1)[C@@H]1CCc2cc(F)ccc2O1`: the Potency was 20.9 µM (active). Next, `CN(C)CCc1c[nH]c2ccc(C[C@H]3COC(=O)N3)cc12`: “inactive”; `COc1ncnc(NS(=O)(=O)c2ccc(N)cc2)c1OC`: “inactive”; `CO[C@@]12[C@H](COC(N)=O)C3=C(C(=O)C(C)=C(N)C3=O)N1C[C@@H]1N[C@@H]12`: 0.0418 µM (active). Next, `CO[C@@H]1[C@@H](OC(N)=O)[C@@H](O)[C@H](Oc2ccc3c(O)c(NC(=O)c4ccc(O)c(CC=C(C)C)c4)c(=O)oc3c2C)OC1(C)C`: 4.69 µM (active); `Cc1ncc([N+](=O)[O-])n1CCO`: “inactive”; `CC(C)Cn1cnc2c(N)nc3ccccc3c21`: 18.7 µM (active). As for `O=C(O)CSCC(=O)NC1CCSC1=O` (stereo not given), the entry is “inactive”; as for `Cc1onc(-c2ccccc2Cl)c1C(=O)N[C@@H]1C(=O)N2[C@@H]1SC(C)(C)[C@@H]2C(=O)O`, “inactive”; as for `CC1=CC(=O)c2ccccc2C1=O`, 26.4 µM (active). As for `CC(C)(Sc1cc(C(C)(C)C)c(O)c(C(C)(C)C)c1)Sc1cc(C(C)(C)C)c(O)c(C(C)(C)C)c1`, the Potency is 20.9 µM (active). For the molecule `NS(=O)(=O)c1cc2c(cc1Cl)NC(C(Cl)Cl)NS2(=O)=O` (stereo not given), the Potency entry was “inactive”. Next, `C[C@]12C=CC(=O)C=C1CC[C@@H]1[C@@H]2C(=O)C[C@@]2(C)[C@H]1CC[C@]2(O)C(=O)CO`: “inactive”; `COc1cc(NCc2ccc3nc(N)nc(N)c3c2C)cc(OC)c1OC`: 0.833 µM (active). Next, `O=C(NCC1CN(c2ccc(N3CCOCC3=O)cc2)C(=O)O1)c1ccc(Cl)s1` (stereo not given): “inactive”.
